This is a sample that favours compounds with a hit; in the whole collection about 21% have one here.
CHX counter – Cycloheximide Counterscreen for Small Molecule Inhibitors of Shiga Toxin; cell reporter, cycloheximide protein synthesis inhibition counterscreen; max response, %; 12% of 300,000 active; in the data active means max response mostly above about 13%, no sharp cut-off; inactive means mostly below about 14%; further: read at 38.3 µM for the half of the compounds with a filed dose; 0% is about no effect
Shiga toxin inh – A qHTS for Small Molecule Inhibitors of Shiga Toxin; Vero cells, Shiga toxin protein synthesis inhibition reporter; inhibition, % at 38.7 µM; 9.2% of 290,000 active; AID 2315, 2010; in the data active means inhibition mostly above about 28%, no sharp cut-off; inactive means mostly below about 43%; further: 0% is about no effect
Pf growth 96h – Primary qHTS for delayed death inhibitors of the malarial parasite plastid, 96 hour incubation; 6.9% of 320,000 active; AID 504834, 2011; Potency, µM (series often up to 28.7 µM), for the others: at the top dose activity change, negative = inhibition, usual class: inhibitors; P. falciparum luciferase reporter growth, 96 h; further: potency means the concentration at half of the fitted maximal effect; on the % scale 0 is the no-effect control and ±100 the full control effect
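96 h incubation, 37 C, 5% CO2, of luciferase-reporter P. falciparum-infected RBCs (2% hematocrit, 0.05% parasitemia final) with test compounds; endpoint luminescence.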
Pf growth 48h – Primary qHTS for delayed death inhibitors of the malarial parasite plastid, 48 hour incubation. 5.9% of 310,000 active. Potency, µM (series often up to 28.7 µM), without a hit: at the highest dose activity change, negative = inhibition, hits mostly inhibitors. P. falciparum luciferase growth in erythrocytes, 48 h; further: potency means the concentration at half of the fitted maximal effect; on the % scale 0 is the no-effect control and ±100 the full control effect
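Here the parasites carry a stable luciferase gene and grow inside erythrocytes in Albumax-based RPMI medium with compound for one erythrocytic cycle. Activity is scored as loss of luminescent signal.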
NS1 function inh – qHTS Assay for Inhibitors of Influenza NS1 Protein Function | Potency, µM (doses to about 46.1 µM), inactives show at the highest dose activity, positive = more growth | AID 2326, 2010 | 0.4% of 270,000 active; calls by dose curve; further: potency means the concentration at half of the fitted maximal effect; actives are rising curves; nearly all actives have a fitted effect of over 50% in size
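Growth recovery, yeast-based: influenza A NS1 expressed in S. cerevisiae causes slow growth, and suppressors are detected by OD600. The parent strain without NS1 is used as positive control.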
* = called active by the depositor; u = inconclusive; x = no result given; ! = not confirmed by another sample; [ ] = another dose, or the depositor's remark. Unless noted, the call rests on the fitted dose curve; in most records, active means well fitted inhibition curve with a large enough effect; inconclusive means small, poorly fitted or top-dose-only effect, or another doubt; inactive means no such curve, though single readings can be large or run the other way.

SMILES	CHX counter	Shiga toxin inh	Pf growth 96h	Pf growth 48h	NS1 function inh
COc1ccc(/C=N/N=C2\SCC(=O)N2c2c(C)n(C)n(-c3ccccc3)c2=O)cc1OC	-1	13	u	13µM*	u
Cn1c(=O)c(=O)n(C)c2cc(S(=O)(=O)CCC(=O)Nc3cccc(C(F)(F)F)c3)ccc21	22	-1	10µM*	10%	20%
CCN(C(=O)CN1C=NS(=O)(=O)c2ccccc21)c1ccccc1	-2	-9	-6%	0%	-6%
O=C(Nc1ccccc1)Nc1ccc(-n2ccc(C(F)(F)F)n2)cc1	39*	75*	3.3µM*	u	0%
O=C(NCc1ccc2c(c1)OCO2)c1cc(-c2ccc(Cl)cc2Cl)on1	3	9	u	6%	8%
O=C(NCCC1=CCCCC1)c1ccc(Br)o1	28*	84*	-24%	-6%	-69%
COc1ccc(C(=O)COC(=O)c2cc(S(=O)(=O)NCc3ccccc3)ccc2O)cc1	2	-9	1%	10%	x
CCNC(=S)N1CCc2cc(OC)c(OC)cc2C1COc1ccccc1OC (centres undefined)	0	3	13%	u	x
O=C(CN1C(=O)c2ccccc2S1(=O)=O)N1CCN(c2ccccc2F)CC1	-1	-12	5.9µM*	72%	4%
COc1ccc2c(c1)c(CC(=O)Nc1nnc(C3CC3)s1)c(C)n2C(=O)c1ccc(Cl)cc1	8	-7	u	u	2%
CN(c1ccccc1C(=O)N1CCN(c2ccccc2F)CC1)S(=O)(=O)c1ccccc1	1	-4	10µM*	-29%	-27%
Cc1ccc2nc(N(CCCN(C)C)C(=O)CCc3ccccc3)sc2c1	-4	-13	u	u	-11%
O=C(N/N=C/c1ccc(C(=O)O)cc1)C1=NNC(c2ccccc2)(c2ccccc2)C1	-3	-4	u	u	12%
CCOC(=O)C1(Cc2cccc(OC)c2)CCCN(C(=O)c2ccccc2C)C1 (centres undefined)	59*	116*	-28%	12%	-2%
Cc1cc(/C=C2\SC(=S)NC2=O)c(C)n1-c1ccc(O)cc1	38*	52*	410%	9.3µM*	u
NC(=O)c1ccccc1NS(=O)(=O)c1ccc2c(c1)OCCO2	-1	-10	-3%	x	-2%
CCCNC(=O)c1ccc2c(c1)C1C3CCC(C3)C1C(c1ccccc1)N2 (centres undefined)	-5	-17	x	9.3µM*	10%
CCC(=O)Nc1ccc(NC(=S)NC(=O)/C=C/c2ccco2)cc1	-3	x	310%	-14%	12%
O=c1nccc(N/N=C/c2cccc(O)c2)[nH]1	26*	2	44%	70%	2%
Cc1ccc(NC(=O)CSc2nc(N)cc(N)n2)cc1S(=O)(=O)N1CCOCC1	-1	-3	u	-6%	3%
CCCCC1=NN(C(=O)c2cccnc2)C(O)(C(F)(F)F)C1 (centres undefined)	2	17	7%	147%	-1%
C=CCn1c(/N=C/c2ccc(N(C)C)cc2)nc2ccccc21	-2	-2	3%	-3%	-47%
CSc1n[nH]c(-c2sccc2OCc2ccc(C)cc2)n1	-1	-2	4.1µM*	u	-67%
CCC1=NN(C(=O)c2ccc(Br)cc2)C(O)(c2ccc(C)cc2)C1 (centres undefined)	33*	32*	-17%	31%	-43%
c1ccc(CN2CCC(N3CCN(Cc4ccc5c(c4)OCO5)CC3)CC2)cc1	-3	-6	u	15µM*	-1%
SMILES	CHX counter	Shiga toxin inh	Pf growth 96h	Pf growth 48h	NS1 function inh
COc1ccc(CNC(C)C23CC4CC(CC(C4)C2)C3)c(OC)c1OC (centres undefined)	-4	-3	9.3µM*	12µM*	-5%
O=C(Nc1ccon1)c1ccc(Cl)s1	15*	15	12%	61%	-1%
COc1ccc(C(=O)Nc2ccc3nc(N4CCOCC4)sc3c2)cc1OC	x	x	u	-8%	x
CCN(CC)c1ccc(/C=C2\C(=O)NC(=S)N(C)C2=O)o1	45*	110*	76%	116%	2%
CC(C)(C)C(=O)NC1=NCCS1	-2	-16	1.5µM*	10%	0%
O=C(O)c1ccc2nc(-c3ccccc3)sc2c1	20	23	u	21%	-23%
O=C(Cc1ccc([N+](=O)[O-])cc1)Nc1ccc2c(c1)C(=O)NC2=O	-4	23	36%	14%	x
N#Cc1cccc(NC(=O)c2ccccc2C(=O)O)c1	3	-17	8%	20%	8%
N#Cc1sc2nc(N3CCCCC3)c3c(c2c1N)CCCC3	-1	-9	u	5.2µM*	1%
O=C(NCCCCCCNC(=O)ON=C1CCCCC1)ON=C1CCCCC1	27*!	27*!	x	x	x
CCc1ccccc1OCC(=O)Nc1ccc(N2CCCC2)cc1C	x	x	2.6µM*	5.2µM*	x
O=C(Nc1ccc(F)cc1)Nc1ccc(Cl)cn1	23*	62*	81%	65%	-12%
O=C(NC1CCCCCC1)c1c2c(nc3ccccc13)CCN(Cc1ccccc1)C2	-3	2	-29%	6%	16%
O=C1[C@H]2[C@@H](c3ccc(F)cc3)N3C(=O)N(c4cccc(Br)c4)C(=O)[C@@]3(Cc3ccccc3)[C@H]2C(=O)N1C1CCCCC1	x	x	u	4.1µM*	x
Cc1cnc(C(=O)Nc2cccc3cccnc23)cn1	-3	-17	4%	0.37µM*	-10%
O=C(NC1CCCC1)C(c1ccc(F)cc1)N(C(=O)Cc1cccs1)c1ccc2c(c1)OCCO2 (centres undefined)	-3	11	11%	8%	-1%
CCN(CC)S(=O)(=O)c1ccc2oc(SCc3ccc(F)cc3)nc2c1	12*	6	u	u	-14%
N#CCn1cnc2c(oc3ccccc32)c1=O	13*	10	24%	19%	9%
CCOc1cc(NC(=O)c2ccccn2)c(OCC)cc1NC(=O)c1cccc(C)c1	-9	-8	12µM*	-20%[1.15 µM]	2%
CCOc1cnc(-c2ccc(Cl)cc2)o1	39*	86*	46%	58%	11%
COc1cccc(NC(=S)NC(=O)/C=C/c2ccc(F)cc2)c1	8	x	-27%	4%	0%
Cn1nc(C(F)(F)F)c(/C=N/OC(=O)c2ccccc2)c1SCc1ccc(Cl)cc1	-2	-5	u	-3%	-4%
Cn1cccc1Cc1nnc(SCC(=O)Nc2ccc3c(c2)OCCO3)n1-c1ccc(F)cc1	7	-1	7%	-4%	u
Cn1c(=O)c(/C=C/c2ccc(F)cc2)nc2ccccc21	36*	75*	-4%	u	-2%
CCCCOc1ncnc2c1[nH]c1ccc(OCC)cc12	12	9	5%	32%	-10%
O=c1c2ccccc2nnn1COc1ccc(Cl)cc1Br	29*	60	112%	77%	x

Screening data (PubChem)
